# Assay outcomes: PubChem, Broad Institute
# Tg IFNy HTS – blocks Toxoplasma gondii growth in the presence of IFN-gamma | Toxoplasma gondii growth in IFN-gamma-treated host cells; stronger effect = lower value | activity change, negative = inhibition, % (test concentration not listed) | hit rate 3.8% among 69,000 | AID 1259416; in the data active = activity change below about -70%, passing the limit was not always enough;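 note: host cells are HeLa cells infected with Toxoplasma gondii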
# Starred values were filed as active, the others as inactive; ! = a repeat was not active. The full list was thinned out, with hits kept by preference.
SMILES,Tg IFNy HTS
Cc1nc(-c2cn(C(C)C)c3ncccc23)sc1C(=O)N1CCCCC1C (stereo not given),-106*
COc1ccc(-c2cc3nc([C@H](C)NC(=O)C4CCS(=O)(=O)C4)nn3cn2)cc1 (stereo not given in full),49
CC(C)c1c(C(=O)Nc2ccccc2)c(-c2ccccc2)c(-c2ccc(F)cc2)n1CC[C@@H](O)C[C@@H](O)CC(=O)O,7
CCOC(=O)c1ccc(NC(=O)CSc2nnc(CNc3ccc(F)cc3)o2)cc1,-100*
COc1ccc2c3c(n(C)c2c1)[C@@H](CO)N(C)CC31CN(C(=O)Nc2c(C)noc2C)C1,-1
O=C(Cn1ncc2c(N3CCCC3)ncnc21)Nc1ccc(Br)cc1,195
CN(c1nc(-c2ccc(Cl)cc2)nc2ccccc12)C1CCCCC1,8
CCN(CC)C(=O)c1nc(-c2ccc(C)cc2)n2c1CCCCC2,-32
Cc1ccc(C)c(NC(=O)c2ccc(Nc3nnc(C)c4ccccc34)cc2)c1,-88*
O=C(c1ccc(=O)[nH]n1)N1CCc2nnc(CCc3ccccc3)n2CC1,2
Cc1ccc(NC(=O)CS(=O)CC(=O)Nc2ccc3c(c2)CCC3)cc1Cl (stereo not given),-88*
COc1cc2ncn(-c3cc(OCc4ccccc4C(F)(F)F)c(C(N)=O)s3)c2cc1OC,-88*
CC(NC(=O)c1cccc(NCc2ccc(F)cc2)c1)c1ncn[nH]1 (stereo not given),4
CCOc1ccc(CCNC(=O)c2nc(N3CCCC3)c3ccccc3n2)cc1OCC,-63
CCn1ccc2cc(S(=O)(=O)N3CCC(C(=O)NCc4ccccn4)CC3)ccc21,69
Cc1ccccc1CNC(=O)Cn1ncc2c(N3CCC(C)CC3)ncnc21,7
COC(=O)C1C=CCN1Cc1nc(-c2cccc(-c3ccnc(C)n3)c2)no1 (stereo not given),22
CCC1c2cccn2CCN1S(=O)(=O)NCc1ccccc1 (stereo not given),-7
Cc1ccc(S(=O)(=O)Nc2ccc3c(c2)C(=O)N([C@@H](C)CO)C[C@H](C)[C@@H](CN(C)Cc2ccc(C(F)(F)F)cc2)O3)cc1,-60
CN(C)CC1(O)CCCN(C(=O)CCn2cc(Cl)cn2)C1 (stereo not given),1
COc1cccc2c(=O)c(C/C=C(/C)Cl)c(C)[nH]c12,-81*
CNC[C@H]1OCCCC[C@@H](C)Oc2ccc(NS(=O)(=O)c3ccc(F)cc3)cc2C(=O)N([C@@H](C)CO)C[C@@H]1C,-16
O=C(c1ccc2c(c1)OCO2)N1CCCCC1,-4
Cc1ccc(-c2nc(C)c(CCNS(=O)(=O)c3ccc(F)cc3)s2)cc1,19
c1cc(C2CCN(c3ncnc4c3CCNC4)CC2)ccn1,-11
SMILES,Tg IFNy HTS
Cc1ccc(CN2CCC3(CC2)COCCN(c2ncccn2)C3)s1,-2
Cc1cc(C)n(Cc2nc(-c3ccc(NC(=O)c4cccc(N(C)C)c4)cc3)oc2C)n1,-56
Cc1nc(-c2ccccn2)nc(SCc2ccccc2)c1Cl,-89*
O=C1Nc2cc(Cl)ccc2Oc2ccccc21,7
Cc1cc(CN(C)Cc2ccc(-n3cccn3)cc2)n[nH]1,-3
CCOC(=O)C(NCCc1ccccc1)(NC(C)=O)C(F)(F)F (stereo not given),15
O=S(=O)(NCCc1ccccc1)c1ccc(F)cc1,8
Cc1nn(CCO)cc1CN1CCN(S(=O)(=O)c2ccccc2)CC1,-7
Cc1oc(-c2ccc(C(=O)NCCc3cnc[nH]3)cc2)nc1CN1CCN(c2ccccc2)CC1,-110*
CCn1nc(C)c(Cn2ccnc2-c2ccccc2SC)c1C,3
CC(c1ccccc1)n1c(SCC(=O)O)nnc1C1CCOCC1 (stereo not given),8
CCCCCOc1ccc(C(=O)c2ccccc2)cc1,-11
O=C1CCc2cc(S(=O)(=O)N3CCC4(CC3)OCCO4)cc3c2N1CCC3,137
COc1ccc(/C=C/C(=O)c2cc3cccc(OC)c3oc2=O)cc1,28
CCCCN(CCCC)c1ncnc2c1sc1nc3c(cc12)COC(C)(C)C3,-103*
Cc1noc(C)c1CN1CCC2(CCC(=O)N2CCN(C)C)CC1,-82*
C/C=C/c1ccccc1[C@H]1[C@@H](CO)N(C(=O)Nc2cccc(F)c2)[C@H]1C#N,19
Cc1oc(C2CCN(C(=O)Nc3ccc(Cl)cc3)CC2)nc1C(=O)N1CCCC1,-21
O=C([C@H]1[C@H](CO)[C@H]2Cn3c(ccc(C4=CCCCC4)c3=O)[C@@H]1N2)N1CCC(Cc2ccccc2)CC1,-64
CN(CC(=O)Nc1cccnc1)S(=O)(=O)c1ccc(Cl)cc1,-53
O=C(NCc1cccc(F)c1)[C@H]1[C@H](CO)[C@H]2Cn3c(ccc(-c4ccncc4)c3=O)[C@@H]1N2CC1CC1,-3
O=C(NC12CC3CC(CC(O)(C3)C1)C2)c1cccc2ccnn12,6
O=C1CCC2(CCN1)CCN(c1ccc(-c3ccccc3)nn1)CC2,41
c1cc(C2CN(Cc3cc(C4CCCCC4)no3)C2)ccn1,-34
